An excerpt weighted towards active compounds, which were near 4% of everything screened.
TROY signal inh: inhibitors of TROY-driven NF-kB signaling, primary screen, Q293 LMP1-TROYcd cells, NF-kB luciferase, uHTS | Q293 LMP1-TROYcd NF-kB luciferase reporter, 4 h | 360,000 compounds, 0.98% hits | inhibition, % at 10 µM;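 active means compounds whose plate-normalised and pattern-corrected inhibition of the luciferase reporter signal at the single screening dose is 50% or more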
KKLEB tox: cytotoxicity in KKLEB CF airway cells, primary screen, cytotoxicity control for CF NF-kB inhibitor project, cell-based, uHTS, fluorescence assay plates; KKLEB CF airway cells viability, ATPlite luminescence, overnight; active compounds read low; cells stimulated with P. aeruginosa culture filtrate; 360,000 compounds, 0.36% hits; activity change (cytotoxicity), % at 5 µM; AID 602141, 2011;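 active means corrected activity change at or below -50% at 5 µM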
Peg3 prom inh: Peg3 promoter-driven luciferase inhibitors, primary screen, cell-based, HeLa, luciferase luminescence | AID 588405, 2011 | inhibition, % at 20 µM | 360,000 compounds, 1.7% hits | HeLa PEG-Prom luciferase reporter, overnight;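 active means inhibition of at least 50% at 20 µM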
HIF-2a inh: HIF-2a reporter inhibitors, primary screen, luminescence, 786-0 RCC cells | 786-0 RCC cells HIF-2a reporter, luciferase luminescence, overnight | inhibition, % at 18.8 µM | 360,000 compounds, 0.72% hits;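 active means inhibition of the luminescence signal of 40% or more relative to plate controls, in a single-dose primary screen at 18.75 µM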
TWEAK Fn14 block: inhibitors of TWEAK-Fn14 signaling, primary screen, luciferase reporter cells, uHTS | TWEAK-stimulated Fn14 reporter cells, luciferase luminescence, 8 h | inhibition, % at 10 µM | 360,000 compounds, 2% hits; in the data active means inhibition above about 50%
CF NFkB inh: inhibitors of PAF-induced NF-kB signaling, primary screen, cell-based, GFP fluorescence, uHTS | KKLEB NF-kB-GFP reporter, GFP fluorescence overnight | inhibition, % at 5 µM | 360,000 compounds, 0.86% hits;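 active means at least 50% inhibition at 5 µM, scaled per plate between neutral and stimulator controls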;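 further: PAF is a Pseudomonas aeruginosa culture filtrate used as stimulus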
Mdm2-MdmX confirm: retested Mdm2-MdmX interaction blockers, confirmation, cell-based, luminescence, single concentration, set 2; shares compounds with HIF-2a inh; SaOS-2 split-luciferase Mdm2/MdmX complementation; inhibition, % at 8 µM; 740 compounds, 99% hits; AID 504601, 2011;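 active means mean inhibition of the luminescence signal across two replicates at or above 26 percent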
Target sequence (O15151 whole entry, looked up): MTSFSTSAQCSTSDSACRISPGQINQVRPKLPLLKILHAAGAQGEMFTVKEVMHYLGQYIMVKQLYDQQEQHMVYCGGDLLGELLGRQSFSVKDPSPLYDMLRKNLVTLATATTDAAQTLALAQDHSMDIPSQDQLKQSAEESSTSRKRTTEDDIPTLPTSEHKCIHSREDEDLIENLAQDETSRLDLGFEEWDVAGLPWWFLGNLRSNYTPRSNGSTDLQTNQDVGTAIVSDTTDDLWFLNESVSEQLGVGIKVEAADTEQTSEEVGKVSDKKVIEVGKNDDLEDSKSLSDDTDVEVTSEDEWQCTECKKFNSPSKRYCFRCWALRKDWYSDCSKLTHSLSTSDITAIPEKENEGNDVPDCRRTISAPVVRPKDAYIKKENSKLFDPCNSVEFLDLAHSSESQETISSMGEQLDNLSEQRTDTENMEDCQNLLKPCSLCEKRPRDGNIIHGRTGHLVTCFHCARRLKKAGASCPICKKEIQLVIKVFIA
Target sequence (Q00987 whole entry, looked up): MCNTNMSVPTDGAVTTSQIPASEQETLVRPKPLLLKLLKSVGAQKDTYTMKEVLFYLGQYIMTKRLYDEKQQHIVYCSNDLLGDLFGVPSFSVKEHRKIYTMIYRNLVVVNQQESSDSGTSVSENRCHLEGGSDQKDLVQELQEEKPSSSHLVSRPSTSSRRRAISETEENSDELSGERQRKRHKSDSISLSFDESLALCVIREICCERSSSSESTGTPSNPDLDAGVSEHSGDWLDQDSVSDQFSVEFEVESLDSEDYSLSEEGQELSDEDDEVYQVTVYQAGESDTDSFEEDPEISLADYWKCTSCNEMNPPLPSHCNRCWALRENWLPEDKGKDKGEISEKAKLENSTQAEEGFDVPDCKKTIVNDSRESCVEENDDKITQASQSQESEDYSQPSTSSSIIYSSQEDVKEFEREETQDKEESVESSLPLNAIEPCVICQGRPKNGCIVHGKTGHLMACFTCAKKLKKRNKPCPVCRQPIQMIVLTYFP
HIF-2a conf: HIF-2a reporter inhibitor retest, confirmation, luminescence, 786-0 RCC cells; shares compounds with HIF-2a inh; HIF-2a luciferase reporter luminescence, overnight; inhibition, % at 18.8 µM; 1,800 compounds, 56% hits;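 active means mean inhibition across four replicates of at least 40 percent at the single tested concentration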
HIF-1a cs: HIF-1a luciferase reporter signal reduction – MiaPaCa-2 cells, single concentration, counter-screen for HIF-2a inhibitor project, confirmation. shares compounds with HIF-2a inh. MiaPaCa-2 HIF-1a luciferase reporter, desferoxamine, overnight. inhibition, % at 18.8 µM. 1,800 compounds, 72% hits;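 active means mean inhibition of the reporter signal across four replicates at the single tested dose of 50% or more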
Hits are given with their value; 0 = inactive; - = no result given.

SMILES	TROY signal inh	KKLEB tox	Peg3 prom inh	HIF-2a inh	TWEAK Fn14 block	CF NFkB inh	HIF-2a conf	HIF-1a cs	others
Cc1csc(NC(=O)c2oc3ccccc3c2C)n1	0	0	0	0	0	0	-	-
CC(=O)c1sc(NC(=O)C2CC(=O)N(Cc3ccccc3)C2)nc1-c1ccccc1 (configuration not stated)	0	0	0	41	0	0	0	0
O=c1c(Cl)c(Cl)cnn1-c1ccccc1	0	-81	115	94	91	97	98	104
CCN(CC)C(=O)C1=C(C)N(CCCN2CCCC2=O)C(=O)C(CC(=O)NC(c2ccccc2)c2ccccc2)C1 (configuration not stated)	0	0	0	0	0	0	-	-
c1ccc(-n2nnnc2Sc2ncnc3sc4c(c23)CCCC4)cc1	73.0	-51.8	68.5	40.7	99.5	82.5	0	62.4
CC(C)(C)n1nc(-c2ccc(F)cc2)c2c(N)ncnc21	0	0	0	43.3	0	0	45.2	0
COc1ccc(-n2nc(C#N)c(Cl)cc2=O)cc1	60.6	0	104.2	91.0	95.8	76.6	-	-	Mdm2-MdmX confirm=103.2
CCN1CCN(c2nc(Nc3ccc(NC(C)=O)cc3)nc(Nc3ccc(NC(C)=O)cc3)n2)CC1	63	0	0	68	0	0	0	0
COc1ccc(NC(=O)/C(Cl)=C(/Cl)S(=O)(=O)Cc2ccccc2)cn1	77	-53	100	94	101	84	100	106
O=C(NCCN1C(=O)S/C(=C\c2ccc(Cl)c([N+](=O)[O-])c2)C1=O)C1=COCCO1	57	0	93	44	64	0	0	104
C[C@@H]1CN([C@@H](C)CO)C(=O)c2cc(Br)cnc2O[C@H]1CN(C)Cc1cccnc1	0	0	0	0	0	0	-	-
N/C(=N\OC(=O)c1cccc(C(F)(F)F)c1)c1cnccn1	0	0	0	0	0	0	-	-
C=C(CN(C)C)C(=O)c1ccc(C)cc1C	0	0	99	90	0	0	96	74
CC(C)c1nnc(NC(=O)CS(=O)(=O)c2ccccc2)s1	0	0	0	0	0	0	-	-
Cc1cc(C)c(C)c(S(=O)(=O)ON2C(=O)c3ccccc3C2=O)c1C	0	-53	89	56	0	69	50	0
O=S(=O)(c1ccc(Cl)cc1)c1snnc1-c1ccccc1	0	0	93	58	88	0	63	103	Mdm2-MdmX confirm=103
O=S(=O)(c1ccc(F)cc1)c1snnc1-c1ccccc1	0	0	75	41	64	0	0	0
CCOc1cc(CNCCCN2CCOCC2)cc(Cl)c1OCC(=O)NC(C)(C)C	0	0	0	0	0	0	-	-
O=C(N/N=C/c1cccc(O)c1)c1ccc(NC(=O)C2CCCCC2)cc1	0	0	0	0	0	0	-	-
Cc1cccc(NC(=O)CNC(=O)CN2C(=O)NC(C)(CCC(C)C)C2=O)c1C (configuration not stated)	0	0	0	0	0	0	-	-
Cc1cccc(/C=C/C(=O)c2ccc([N+](=O)[O-])o2)c1	0	0	101	0	61	90	-	-	Mdm2-MdmX confirm=103
CC1=NOC(=O)/C1=C\c1ccc(-c2ccc(Br)cc2C(=O)O)o1	0	0	0	0	0	0	-	-
Cc1ccc(S(=O)(=O)N2CCOCC2)cc1NC(=O)c1cc(-c2ccccn2)nc2ccccc12	0	0	90	95	0	0	0	0
Cc1ccc(NC2=C(NCCO)C(=O)c3ccccc3C2=O)cc1	0	0	0	0	0	0	-	-
Cc1nc(C)c(-c2csc(Nc3ccc(F)cc3)n2)s1	0	0	0	0	0	0	-	-
SMILES	TROY signal inh	KKLEB tox	Peg3 prom inh	HIF-2a inh	TWEAK Fn14 block	CF NFkB inh	HIF-2a conf	HIF-1a cs	others
CCN(CC)C(=O)c1cccc(-c2csc(C(O)(c3ccccc3)C(F)(F)F)n2)c1 (configuration not stated)	0	0	0	0	0	0	-	-
COc1ccc(/C=C(\NC(=O)c2ccccc2)C(=O)N2CCC(C)CC2)cc1	0	0	0	0	0	0	-	-
CC(=O)c1c(C)oc2ccc(N(C(C)=O)S(=O)(=O)c3ccc(Cl)c([N+](=O)[O-])c3)cc12	88	0	104	69	0	0	0	107
O=C(Cc1nnc(NC(=O)c2cccc([N+](=O)[O-])c2)s1)NCc1ccccc1	0	0	0	0	0	0	-	-
O=C(CCCOc1ccc(Cl)cc1Cl)NCCc1ccccn1	69	0	0	59	0	0	57	80
O=C(CN1CCN(CC(=O)Nc2ccccc2Cc2ccccc2)CC1)Nc1ccccc1Cl	0	0	0	0	0	0	-	-
C=CS(=O)(=O)N(Cc1ccc(Cl)c(Cl)c1)C[C@@H](O)CO	0	0	69	0	0	0	-	-	Mdm2-MdmX confirm=94
COC(=O)[C@H](CCSC)NC(=O)Cn1cnc(C(=O)Nc2ccc(C)c(C)c2)n1	0	0	0	0	0	0	-	-
C/C(=N\NC(=O)c1cccc(S(=O)(=O)N2CCCC2)c1)c1ccc(OCC(=O)N(C)C)cc1	0	0	0	0	0	0	-	-
O=C(Nc1ccc(F)cc1)C(c1ccncc1)N1CCN(c2cccc(C(F)(F)F)n2)CC1 (configuration not stated)	-	-	-	0	-	-	-	-
Cc1ccc(Cl)c(NC(=O)COC(=O)c2ccccc2C(=O)c2ccc(Cl)c([N+](=O)[O-])c2)c1Cl	65	-99	100	97	100	94	0	108
O=C(CCN1C(=O)/C(=C/c2ccc(F)cc2)SC1=S)NNC(=O)c1ccncc1	0	0	0	0	0	0	-	-
COc1ccccc1OCCN1CSC(=S)N(C)C1	0	0	100	88	0	0	0	103
O=C(c1cn(-c2ccccc2)nc1-c1ccccc1)n1nnc2ccccc21	0	0	0	0	0	0	-	-
CCN(CC(=O)Nc1ccc(NC(C)=O)cc1)C(=O)/C=C/c1ccc(S(=O)(=O)N2CCCCCC2)cc1	0	0	0	42	0	0	0	0
O=C(Nc1ccn(CCCNC2CCN(Cc3ccccc3)CC2)c(=O)n1)OCc1ccccc1	0	0	0	0	0	0	-	-
COc1cc(CNCCc2ccc(S(N)(=O)=O)cc2)ccc1OCc1ccc(Cl)cc1	0	0	92	75	0	0	0	94
Cc1cc(C)n(CCC(=O)N/N=C/c2c(O)ccc3ccccc23)n1	0	0	65.1	0	0	0	-	-	Mdm2-MdmX confirm=88.5
CCCC1CCC(c2ccc(OCC)cc2)=CC1=O (configuration not stated)	0	0	0	0	0	0	-	-

Screening results deposited in PubChem BioAssay by Sanford-Burnham Center for Chemical Genomics.
